For 15 compounds, z-score results are on record in PubChem BioAssay.

The source made the active and inactive calls.

The nature of assay [1]: A549 cell viability effects, profiling panel, calcein-AM fluorescence, 48 h, basal (AID 1162). Particulars: higher = more signal.
Assay [2] in a line: adipocyte viability effects, profiling panel, cell-based, 3T3-L1 adipocytes, calcein-AM fluorescence, 48 h, basal (AID 1163). The conditions noted are these: 3T3-L1 adipocytes viability, higher = more signal.
The nature of assay [3]: HepG2 cell viability effects, profiling panel, calcein-AM fluorescence, 48 h, basal (AID 1164). Particulars: higher = more signal.
Assay [4] can be described thus: MM1S cell viability effects, profiling panel, calcein-AM fluorescence, 48 h, basal (AID 1165).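 Note: viability of MM1S multiple myeloma cells under basal unstimulated conditions.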 Particulars: higher = more signal.
A short description of assay [5]: basal RPMI8226 viability, no added stimulus, profiling panel, cell-based, calcein-AM fluorescence, 48 h, PK04 Diversity Set (AID 1166).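 Note: cells grown under basal conditions without added stimulus.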 The conditions noted are these: RPMI8226 myeloma viability, higher = more signal.
A short description of assay [6]: basal HepG2 mitochondrial membrane potential changes, profiling panel, cell-based, JC-1 fluorescence, 24 h, 100 nL compound (AID 1167). Particulars: higher = more signal.
A short description of assay [7]: basal 3T3-L1 adipocyte mitochondrial potential changes, profiling panel, cell-based, JC-1 fluorescence, 3T3-L1 adipocytes, 24 h, 100 nL compound (AID 1168). The conditions noted are these: JC-1 mitochondrial fluorescence, higher = more signal, called active from +8 up or from −8 down.
A short description of assay [8]: basal RPMI8226 mitochondrial membrane potential changes, profiling panel, cell-based, JC-1 fluorescence, 24 h, 100 nL compound (AID 1169). The conditions noted are these: RPMI8226 myeloma, JC-1 mitochondrial potential fluorescence, higher = more signal.
Assay [9] is described as follows: basal MM1S mitochondrial membrane potential changes, profiling panel, cell-based, JC-1 fluorescence, 24 h, 100 nL compound (AID 1170). Particulars: higher = more signal.
Assay [10] in a line: A549 lung cancer cell viability effects, profiling panel, resazurin fluorescence, 24 h, PK04 Diversity Set (AID 1171). The conditions noted are these: higher = more signal, called active from +8 up or from −8 down. On the technique in general: Alamar Blue is a resazurin reagent that responds to reducing activity.
Note: test concentration not given here.

As for `CC(C)(C)OC(=O)CC[C@]1(C(=O)NCCN2CCOCC2)N=C(c2ccc(OCCCO)cc2)O[C@H]1c1ccccc1CN=[N+]=[N-]`, the z-score is 0.327 in assay [1]; 1.13 in assay [2]; 0.0133 in [3]; 1.31 in [4]; -0.722 in [5]; -0.131 in assay [6]. Besides, the z-score in assay [7] was 0.289 (inactive); in [8] it was -0.0354; in assay [9] it was 0.671; in assay [10], 0.619 (inactive).

As for `N#Cc1ccc(NN2C(C(O)CCc3ccccc3)C=CC3C(=O)N(c4ccccc4)C(=O)C32)cc1` (stereo not given), the z-score in assay [1] was 0.422; in [2] it was -0.191; in assay [3] it was 1.18; in assay [4] it was 0.197; in assay [5], -0.0961; in [6] it was -0.256. Also, the z-score in assay [7] was -0.0951 (inactive); in [8] it was 0.245; in assay [9] it was 0.419; in [10], 0.197 (inactive).

As for `C[C@@H]1NC(=O)CC=C[C@@H](C)[C@@H]2C=C[C@H](O)[C@@H](COC(=O)[C@H](C)NC(=O)CC=C[C@@H](C)[C@@H]3C=C[C@H](O)[C@@H](COC1=O)O3)O2`, the z-score was 0.362 in assay [1]; 1.59 in assay [2]; -0.195 in assay [3]; 0.188 in assay [4]; -1.38 in assay [5]; 1.1 in assay [6]. For the same compound, the z-score was 0.863 (inactive) in assay [7], 0.21 in assay [8], 0.665 in [9] and -0.756 (inactive) in assay [10].

Regarding `CC1CC/C=C\[C@H]2OC34C=CCN(Cn5nnc6ccccc65)C(=O)[C@H]3N(C(C)CO)C(=O)[C@@H]4C2C(=O)O1` (stereo not given in full), the z-score in assay [1] was 0.151; in [2], -0.14; in assay [3], 0.203; in assay [4], 0.835; in assay [5] it was 0.182; in [6] it was 0.236. Further, the z-score in assay [7] was -0.087 (inactive); in assay [8] it was 0.128; in assay [9] it was -0.731; in assay [10], 0.0113 (inactive).

In the case of `C=CCN(C(=O)C1N(c2ccc(CCO)cc2)C(=O)C2C(C(=O)O)C3C=CC21O3)C(C)(C)C` (stereo not given), the z-score was 0.478 in assay [1]; 1.86 in assay [2]; 0.134 in assay [3]; 1.69 in assay [4]; -0.265 in assay [5]; 0.556 in assay [6]. Moreover, the z-score is 2.37 (inactive) in assay [7], 0.0149 in [8], 1.08 in [9] and -1.3 (inactive) in assay [10].

On to `C[N+](C)(C)CCCC[C@@H]1NC(=O)[C@H]2C[C@@H](C(=O)NCc3ccc(F)cc3)[C@@H](c3cccc(OCCO)c3)N2C1=O`, for which the z-score in assay [1] was 0.191; in assay [2], 1.01; in assay [3], -0.676; in assay [4], -1.04; in assay [5], 0.366; in [6] it was 1.79. In addition, the z-score in [7] is 1.06 (inactive); in assay [8], -0.397; in assay [9], 0.392; in [10], 0.656 (inactive).

In the case of `CCOC(=O)C[C@H]1[C@H](OC(=O)Cc2ccc3c(c2)OCO3)[C@@H](NC(=O)c2ccc3ccccc3c2)c2cc(OCCCO)ccc2N1C(=O)Cc1ccc(OC)cc1`, the z-score was 1.55 in [1]; 1.08 in assay [2]; 1.56 in [3]; 0.956 in assay [4]; 0.41 in assay [5]; 1.66 in assay [6]. The z-score in assay [7] is -0.14 (inactive); in assay [8], -0.384; in [9], -1.1; in [10], -0.654 (inactive).

As for `CN(C)CCCC[C@@H]1NC(=O)[C@@H]2C[C@H](C(=O)O)[C@H](c3ccc(O)cc3)N2C1=O`, the z-score in [1] was -0.533; in [2], 1.36; in assay [3] it was -1.03; in assay [4], -3.01; in assay [5], -0.102; in assay [6] it was 1.26. In addition, the z-score in assay [7] was 0.292 (inactive); in assay [8], -0.0425; in assay [9] it was -0.971; in assay [10] it was -0.385 (inactive).

With `C=C(COC)/C(=C/C[C@@H](OC(=O)c1ccncc1)c1ccc(OCCO)cc1)c1cc(C(=O)OC)ccc1OC`, the z-score in assay [1] is 1.13; in assay [2] it was 1.51; in [3], 0.183; in assay [4] it was -0.312; in [5], 0.93; in [6], 2.48. Further, the z-score in assay [7] was 1.79 (inactive); in assay [8], 0.116; in assay [9] it was 0.487; in [10] it was 1.6 (inactive).

As to `COCCOC(=O)N1C(=O)[C@@]2(c3cc(C#CCCO)ccc31)[C@H](c1ccc(O)cc1)N1[C@H](c3ccccc3)[C@H](c3ccccc3)OC(=O)[C@H]1[C@@H]2C(=O)Nc1nc2ccccc2s1`, the z-score in [1] was 0.615; in [2], 1.62; in assay [3], -0.425; in assay [4], -0.24; in assay [5], -1.53; in assay [6] it was -3.45. The z-score is -2.22 (inactive) in [7], -0.684 in assay [8], -1.11 in [9] and -0.192 (inactive) in [10].

`O=C1O[C@@H](c2ccccc2)[C@@H](c2ccccc2)N2[C@@H](c3ccccc3OCCO)[C@]3(C(=O)Nc4ccc(C#CC5=CCCCC5)cc43)[C@@H](C(=O)O)[C@H]12`: the z-score in assay [1] is -1; in assay [2] it was 1.61; in assay [3] it was -0.992; in assay [4] it was -3.39; in [5], -4.65; in assay [6], -3.81. Besides, the z-score is 4.74 (inactive) in assay [7], -1.07 in [8], -0.999 in assay [9] and 0.289 (inactive) in [10].

Regarding `CCOC(=O)C1=C[C@@H](c2ccccc2)N(S(=O)(=O)c2ccc(C)cc2)[C@H]1c1ccc(F)cc1`, the z-score in assay [1] is -1.39; in assay [2], -0.498; in [3] it was -2.67; in assay [4], -2.06; in [5], -1.34; in assay [6] it was 2.45. Besides, the z-score is -1.16 (inactive) in [7], -0.118 in [8], -0.00719 in [9] and 1.04 (inactive) in [10].

For `Cc1cc(C)c(C(O)C2C=CC3C(=O)N(C)C(=O)C3N2N2CCCCC2)c(C)c1` (stereo not given), the z-score in assay [1] was -0.905; in [2], -0.878; in [3], -0.863; in assay [4], -0.225; in [5], -1.11; in assay [6], -1.74. The z-score was -0.721 (inactive) in [7], 0.935 in [8], 0.173 in [9] and 0.406 (inactive) in assay [10].

As to `COc1cc2c(cc1OC)CN(C(=O)[C@H]1[C@@H]3C(=O)O[C@@H](c4ccccc4)[C@@H](c4ccccc4)N3[C@@H](c3ccccc3OCCO)[C@]13C(=O)Nc1ccc(C#CC4(O)CCCCCC4)cc13)CC2`, the z-score in [1] is 0.434; in [2], -0.0514; in assay [3], 1.64; in [4], -0.988; in assay [5], -1.93; in [6] it was -0.198. The z-score was 0.994 (inactive) in [7], -0.812 in [8], -1.41 in assay [9] and -0.771 (inactive) in assay [10].

For `CCOC(=O)C[C@H]1[C@H](OC(=O)c2cc3ccccc3oc2=O)[C@@H](NC(=O)c2ccc3ccccc3c2)c2cc(OCCCO)ccc2N1C(=O)c1ccc2ccccc2n1`, the z-score in assay [1] was 0.418; in assay [2] it was 1.48; in assay [3], -0.0664; in assay [4], 0.555; in [5], 0.167; in assay [6], 0.158. Moreover, the z-score was -0.0237 (inactive) in assay [7], -0.233 in assay [8], 0.197 in assay [9] and -0.194 (inactive) in assay [10].
